Experimental data: PubChem BioAssay (Tox21)
Where “and” joins values, the source holds several entries; their conditions need not be identical. Equal values may be shown once. More than one record can exist for a structure, and the calls need not agree. Calls of active or inactive are those of the source. A call without a number means that no potency is given here. Unless noted, calls come from the whole dose curve; as a rule, active = well fitted curve in the direction sought with a large enough effect in the repeat runs; inconclusive = weak or mixed curves; inactive = no such curve, though single readings can be large; an effect the other way counts as inactive or inconclusive.

Columns and labels:
[1] = qHTS assay to identify small molecule antagonists of the thyroid receptor (TR) signaling pathway - cell viability counter screen (AID 743064); note: nearly all actives have a fitted effect of over 50% in size; note: potency is the fitted concentration of half-maximal effect
How it was run: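 Fluorescence from CellTiter-Fluor, added after 23.5 h exposure at 37 °C, reported viability of GH3.TRE-Luc cells co-treated with compound and 1 nM T3. Measured in the same wells as the luciferase TR readout.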

[2] = qHTS assay to identify small molecule antagonists of the thyroid receptor (TR) signaling pathway (AID 743065); note: nearly all actives have a fitted effect of over 55% in size; note: potency is the fitted concentration of half-maximal effect
How it was run: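 GH3.TRE-Luc rat pituitary cells carrying two TR response elements driving luciferase were plated for 4 h, given compound plus 1 nM T3 (final), and incubated 23.5 h at 37 C. ONE-Glo luminescence measured reporter inhibition; CellTiter-Fluor fluorescence tracked cytotoxicity.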

[3] = tested on: thyroid hormone receptor (rat, GH3 cells); assay: qHTS assay to identify small molecule agonists of the thyroid receptor (TR) signaling pathway (AID 743066; calls by dose curve; note: potency is the fitted concentration of half-maximal effect)
[4] = biological target: Estrogen receptor (Homo sapiens) (UniProt P03372); assay: qHTS assay to identify small molecule antagonists of the estrogen receptor alpha (ER-alpha) signaling pathway (AID 743069; active = well fitted curve in the direction sought with a large enough effect in the signal ratio in the repeat runs, not every such curve was filed as active; inconclusive = weak or mixed curves, or effect the other way; inactive = no such curve, though single readings can be large or run the other way; the % refers to the signal ratio; note: potency is the fitted concentration of half-maximal effect)
Estrogen receptor (Homo sapiens), sequence (P03372 whole entry, looked up): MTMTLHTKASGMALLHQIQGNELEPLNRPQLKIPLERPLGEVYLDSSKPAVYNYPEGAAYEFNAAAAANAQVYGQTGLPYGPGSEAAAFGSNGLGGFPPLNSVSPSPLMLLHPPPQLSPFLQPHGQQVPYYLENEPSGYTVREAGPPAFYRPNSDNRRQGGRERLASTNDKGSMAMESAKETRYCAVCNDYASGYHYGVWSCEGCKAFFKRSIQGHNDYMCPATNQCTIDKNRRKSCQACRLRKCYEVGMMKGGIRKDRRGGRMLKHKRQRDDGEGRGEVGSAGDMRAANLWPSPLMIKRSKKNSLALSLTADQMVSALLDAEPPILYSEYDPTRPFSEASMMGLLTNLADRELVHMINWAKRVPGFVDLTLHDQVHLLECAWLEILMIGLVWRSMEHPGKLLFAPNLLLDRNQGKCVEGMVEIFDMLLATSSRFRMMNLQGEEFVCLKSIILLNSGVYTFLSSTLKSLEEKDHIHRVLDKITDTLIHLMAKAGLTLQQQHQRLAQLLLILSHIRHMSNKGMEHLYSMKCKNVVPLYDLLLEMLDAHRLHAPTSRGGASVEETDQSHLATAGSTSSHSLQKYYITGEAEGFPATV
How it was run: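 HEK293 cells stably carrying an ER-alpha-UAS-bla beta-lactamase reporter were pre-cultured overnight in 2% charcoal-stripped FBS medium. Test compounds in DMSO were added together with 17beta-estradiol for 18 hr at 37C. Read-out was fluorescence after 2 hr with LiveBLAzer B/G FRET substrate at room temperature.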

[5] = qHTS assay to identify small molecule antagonists of the estrogen receptor alpha (ER-alpha) signaling pathway - cell viability counter screen (AID 743074; calls by dose curve; note: nearly all actives have a fitted effect of over 45% in size; note: potency is the fitted concentration of half-maximal effect)
[6] = biological target: Estrogen receptor (Homo sapiens) (UniProt P03372); assay: qHTS assay to identify small molecule agonists of the estrogen receptor alpha (ER-alpha) signaling pathway (AID 743075; calls by dose curve; note: potency is the fitted concentration of half-maximal effect)
[7] = biological target: Estrogen receptor (Homo sapiens) (UniProt P03372); assay: qHTS assay to identify small molecule agonists of the estrogen receptor alpha (ER-alpha) signaling pathway using the BG1 cell line (AID 743079); conditions: BG1Luc4E2 cells, ERE-luciferase agonist, 22 h; activation: at 70.3 µM (top of the series); note: nearly all actives have a fitted effect of over 20% in size; note: potency is the fitted concentration of half-maximal effect
[8] = qHTS assay to identify small molecule antagonists of the estrogen receptor alpha (ER-alpha) signaling pathway using the BG1 cell line (AID 743080; calls by dose curve;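 note: BG1 cells stimulated with 17beta-estradiol alongside compound; nearly all actives have a fitted effect of over 25% in size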; note: potency is the fitted concentration of half-maximal effect)
How it was run: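 Quantitative HTS on the Tox21 10K library: BG1 cells with endogenous ER-alpha and ERE-luciferase reporter, 17beta-estradiol stimulation, 21.5 h compound exposure, luminescence endpoint with parallel fluorescence cytotoxicity counter-read.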

[9] = qHTS assay to identify small molecule antagonists of the estrogen receptor alpha (ER-alpha) signaling pathway using the BG1 cell line - cell viability counter screen (AID 743081);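 note: compound given together with 17beta-estradiol as the ER stimulus; nearly all actives have a fitted effect of over 45% in size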; note: potency is the fitted concentration of half-maximal effect
[10] = biological target: Aromatase (Homo sapiens) (UniProt P11511); assay: qHTS assay to identify aromatase inhibitors (AID 743083); note: nearly all actives have a fitted effect of over 55% in size; note: potency is the fitted concentration of half-maximal effect
Aromatase (Homo sapiens), sequence (P11511 whole entry, looked up): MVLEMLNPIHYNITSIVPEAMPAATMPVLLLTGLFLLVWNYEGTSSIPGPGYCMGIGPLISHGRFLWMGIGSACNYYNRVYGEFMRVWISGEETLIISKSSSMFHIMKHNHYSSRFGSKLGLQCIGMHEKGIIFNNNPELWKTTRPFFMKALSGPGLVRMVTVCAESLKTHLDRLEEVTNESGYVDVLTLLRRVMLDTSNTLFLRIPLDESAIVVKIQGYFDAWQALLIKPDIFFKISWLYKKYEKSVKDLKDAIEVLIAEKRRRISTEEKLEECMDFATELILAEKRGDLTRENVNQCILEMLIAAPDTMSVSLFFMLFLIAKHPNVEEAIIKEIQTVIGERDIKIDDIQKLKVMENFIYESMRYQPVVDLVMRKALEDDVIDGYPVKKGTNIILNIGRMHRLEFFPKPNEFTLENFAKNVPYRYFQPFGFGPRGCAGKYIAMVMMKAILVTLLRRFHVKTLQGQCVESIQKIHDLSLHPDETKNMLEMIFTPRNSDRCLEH

[11] = qHTS assay to identify aromatase inhibitors - cell viability counter screen (AID 743084);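 note: cells stimulated with testosterone during compound exposure; nearly all actives have a fitted effect of over 55% in size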; note: potency is the fitted concentration of half-maximal effect
[12] = biological target: Aryl hydrocarbon receptor (Homo sapiens) (UniProt P35869); assay: qHTS assay to identify small molecule that activate the aryl hydrocarbon receptor (AhR) signaling pathway (AID 743085);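 note: HG2L7.5c1 human HepG2 liver cells with stably integrated DRE-driven firefly reporter; nearly all actives have a fitted effect of over 15% in size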
Aryl hydrocarbon receptor (Homo sapiens), sequence (P35869 whole entry, looked up): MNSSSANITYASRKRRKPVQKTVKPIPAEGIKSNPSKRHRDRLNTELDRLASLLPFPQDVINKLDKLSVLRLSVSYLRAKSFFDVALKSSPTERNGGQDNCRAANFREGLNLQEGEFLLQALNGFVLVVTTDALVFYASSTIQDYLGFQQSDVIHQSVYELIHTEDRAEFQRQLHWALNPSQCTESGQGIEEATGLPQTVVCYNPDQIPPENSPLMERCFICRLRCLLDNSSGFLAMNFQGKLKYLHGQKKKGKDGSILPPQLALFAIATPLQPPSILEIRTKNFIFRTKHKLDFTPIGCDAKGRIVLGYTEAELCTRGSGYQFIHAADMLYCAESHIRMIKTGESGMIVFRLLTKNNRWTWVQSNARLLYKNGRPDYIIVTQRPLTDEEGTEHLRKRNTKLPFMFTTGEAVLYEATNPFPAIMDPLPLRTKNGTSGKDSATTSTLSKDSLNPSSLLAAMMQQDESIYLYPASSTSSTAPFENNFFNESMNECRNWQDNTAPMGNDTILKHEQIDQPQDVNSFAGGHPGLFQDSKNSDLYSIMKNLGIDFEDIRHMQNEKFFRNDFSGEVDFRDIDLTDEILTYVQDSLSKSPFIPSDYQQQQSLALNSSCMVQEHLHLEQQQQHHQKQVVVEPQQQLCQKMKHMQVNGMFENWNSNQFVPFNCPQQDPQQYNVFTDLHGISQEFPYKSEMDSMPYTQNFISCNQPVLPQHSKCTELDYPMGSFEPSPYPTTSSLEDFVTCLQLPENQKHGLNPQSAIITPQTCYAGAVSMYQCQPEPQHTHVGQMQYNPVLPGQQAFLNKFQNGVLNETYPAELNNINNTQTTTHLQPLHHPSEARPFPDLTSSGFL
How it was run: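 Cell line HG2L7.5c1 (human hepatoma, 20× DRE-luc). Plated, 5 h 37C, compound/DMSO added, 24 h 37C. CellTiter-Fluor 30 min 37C → fluorescence; then ONE-Glo 30 min RT → luminescence.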

[13] = biological target: Peroxisome proliferator-activated receptor gamma (Homo sapiens) (UniProt P37231); assay: qHTS assay to identify small molecule agonists of the peroxisome proliferator-activated receptor gamma (PPARg) signaling pathway (AID 743094; active = well fitted activation curve with a large enough effect in the signal ratio in the repeat runs, not every such curve was filed as active; inconclusive = weak or mixed curves, or effect the other way; inactive = no such curve, though single readings can be large or run the other way; the % refers to the signal ratio; note: potency is the fitted concentration of half-maximal effect)
Peroxisome proliferator-activated receptor gamma (Homo sapiens), sequence (P37231 whole entry, looked up): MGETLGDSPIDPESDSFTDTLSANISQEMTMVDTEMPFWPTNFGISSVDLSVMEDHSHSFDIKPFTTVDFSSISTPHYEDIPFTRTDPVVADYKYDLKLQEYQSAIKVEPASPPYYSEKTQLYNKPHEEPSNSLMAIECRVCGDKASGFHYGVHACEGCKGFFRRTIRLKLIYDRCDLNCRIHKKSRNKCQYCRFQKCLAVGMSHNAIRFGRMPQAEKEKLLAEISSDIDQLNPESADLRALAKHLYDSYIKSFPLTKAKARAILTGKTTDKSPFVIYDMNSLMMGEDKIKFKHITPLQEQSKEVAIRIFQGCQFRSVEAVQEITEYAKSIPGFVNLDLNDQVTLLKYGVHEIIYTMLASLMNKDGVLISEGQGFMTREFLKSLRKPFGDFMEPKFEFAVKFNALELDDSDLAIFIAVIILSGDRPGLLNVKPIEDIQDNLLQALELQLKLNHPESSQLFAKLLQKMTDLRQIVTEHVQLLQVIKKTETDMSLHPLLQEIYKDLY
How it was run: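 Beta-lactamase FRET fluorescence was the read-out after a 1 h room-temperature substrate step, following 17 h compound treatment at 37C of HEK293H cells expressing a UAS-driven bla reporter responsive to PPARg.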

[14] = qHTS assay to identify small molecule antagonists of the peroxisome proliferator-activated receptor gamma (PPARg) signaling pathway - cell viability counter screen (AID 743194); conditions: Potency: co-treated with 50 nM rosiglitazone unless noted; note: nearly all actives have a fitted effect of over 55% in size; note: potency is the fitted concentration of half-maximal effect
How it was run: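 PPARg-UAS-bla HEK293H cells were plated, rested 5 h at 37 C, then treated with compounds plus rosiglitazone (50 nM final) for 17 h at 37 C; viability was then read by CellTiter-Glo luminescence after 30 min at room temperature.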

[15] = qHTS assay for small molecule agonists of the antioxidant response element (ARE) signaling pathway (AID 743202; active = well fitted activation curve with a large enough effect in the signal ratio in the repeat runs, not every such curve was filed as active; inconclusive = weak or mixed curves, or effect the other way; inactive = no such curve, though single readings can be large or run the other way; the % refers to the signal ratio; note: potency is the fitted concentration of half-maximal effect)
How it was run: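 Read-out: LiveBLAzer B/G FRET substrate fluorescence after 2 h at room temperature, following 16 h compound treatment at 37 C of HepG2 cells carrying an ARE-driven beta-lactamase reporter.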

[16] = qHTS assay for small molecule agonists of the antioxidant response element (ARE) signaling pathway - cell viability counter screen (AID 743203; calls by dose curve; note: nearly all actives have a fitted effect of over 55% in size; note: potency is the fitted concentration of half-maximal effect)
How it was run: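 HepG2 cells carrying ARE-driven beta-lactamase; 2,000 cells/well; 5 hrs plating; compound pinned from DMSO; 16 hrs 37C/5% CO2; CellTiter-Glo added; 30 min RT; luminescence.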

[17] = qHTS assay for small molecule activators of the heat shock response signaling pathway - cell viability counter screen (AID 743209); note: nearly all actives have a fitted effect of over 50% in size; note: potency is the fitted concentration of half-maximal effect
How it was run: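 Luminescence from CellTiter-Glo, added after the beta-lactamase FRET read, gave the viability signal. Cells were HSE-bla HeLa treated with DMSO-dissolved compounds for 5 h at 37 C following overnight plating.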

[18] = qHTS assay for small molecule activators of the heat shock response signaling pathway (AID 743210; active = well fitted activation curve with a large enough effect in the signal ratio in the repeat runs, with a control signal flat, not every such curve was filed as active; inconclusive = weak or mixed curves; the % refers to the signal ratio)
How it was run: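 HSE-bla HeLa cells (beta-lactamase reporter under heat shock response elements) were exposed to compounds for 5 h at 37 C, then loaded with LiveBLAzer B/G FRET substrate for 2.5 h at room temperature before fluorescence reading.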

[19] = biological target: Peroxisome proliferator-activated receptor gamma (Homo sapiens) (UniProt P37231); assay: qHTS assay to identify small molecule antagonists of the peroxisome proliferator-activated receptor gamma (PPARg) signaling pathway (AID 743191; calls by dose curve; note: nearly all actives have a fitted effect of over 30% in size)
How it was run: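 GeneBLAzer PPARg UAS-bla HEK293H cells carrying a UAS-driven beta-lactamase reporter were plated at 3000 cells/well, preincubated 5 h at 37C, then given compound for 17 h at 37C; LiveBLAzer B/G FRET substrate was read after 1 h at room temperature.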

[20] = qHTS assay to identify small molecule that activate the aryl hydrocarbon receptor (AhR) signaling pathway - cell viability counter screen (AID 743086); note: nearly all actives have a fitted effect of over 45% in size; note: potency is the fitted concentration of half-maximal effect
How it was run: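 HepG2-AhR-luc (HG2L7.5c1) cells, 4000/well, were preincubated 5 h at 37C, exposed to compound in qHTS format for 24 hr at 37C, then given CellTiter-Fluor for 30 min; viability was read as fluorescence in the reporter wells.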

SMILES	Potency [1]	Potency [2]	Potency [3]	Potency [4]	Potency [5]	Potency [6]	Potency [7]	Potency [8]	Potency [9]	Potency [10]	Potency [11]	Potency [12]	Potency [13]	Potency [14]	Potency [15]	Potency [16]	Potency [17]	Potency [18]	Potency [19]	Potency [20]
N#Cc1ccc(N(CC(N)=O)CC(F)(F)F)cc1C(F)(F)F	inactive	inactive	inactive	inactive	inactive	inactive	inactive	inactive	inactive	inactive	inactive	inactive	0.692 µM (active)	inactive	inactive	inactive	inactive	inactive	–	–
CC(Cl)CCl (centres undefined)	inactive	inactive	inactive	inactive	inactive	inactive	inactive	inactive	inactive	inactive	inactive	inactive	inactive	inactive	inactive	inactive	inactive	inactive	inactive	–
CCCCCCCCCCCCCCn1cc[n+](C)c1	2.74 µM (active) and 15.2 µM (active)	1.09 µM (active) and 3.81 µM (active)	inactive	7.78 µM [inconclusive] (active) and 1.22 µM [inconclusive] (active) and inactive	48.5 µM (active) and inactive	inactive	inactive	1.37 µM (active) and 4.8 µM (active) and inactive	30.7 µM (active) and 24.1 µM (active)	2.44 µM (active) and 5.39 µM (active) and inactive	8.65 µM (active) and 38.1 µM (active)	–	–	9.79 µM [setting not given] (active) and inactive	–	24.4 µM (active) and 30.3 µM (active) and inactive	19.5 µM (active) and 21.6 µM (active) and inactive	–	–	34.4 µM (active)
CN/C(=N\[N+](=O)[O-])NCc1cnc(Cl)s1	inactive	inactive	inactive	inactive	inactive	inactive	inactive	inactive	inactive	inactive	inactive	inactive	inactive	–	inactive	inactive	inactive	inactive	inactive	inactive
COc1cnc(OC)n2nc(NS(=O)(=O)c3c(OCC(F)F)cccc3C(F)(F)F)nc12	inactive	inactive	inactive	inactive	inactive	inactive	inactive	inactive	inactive	inactive	inactive	inactive	–	inactive	inactive	inactive	inactive	inactive	inactive	inactive
O=[N+]([O-])c1ccccc1-c1ccccc1	inactive	inactive	inactive	inactive	inactive	inactive	–	inactive	inactive	inactive	inactive	inactive	inactive	inactive	inactive	inactive	inactive	inactive	inactive	inactive
CC1CN1 (centres undefined)	inactive	inactive	inactive	inactive	inactive	inactive	inactive	inactive	inactive	inactive	inactive	inactive	inactive	inactive	inactive	inactive	inactive	inactive	–	inactive
BrCC(Br)(Br)Br	inactive	inactive	inactive	inactive	inactive	inactive	inactive	35.6 µM (active)	inactive	inactive	inactive	inactive	–	–	–	–	inactive	–	inactive	inactive
ClCBr	inactive	inactive	inactive	inactive	inactive	inactive	–	inactive	inactive	inactive	inactive	inactive	inactive	inactive	–	inactive	inactive	inactive	inactive	inactive
C[C@]12C/C(=C/O)C(=O)C[C@@H]1CC[C@@H]1[C@@H]2CC[C@@]2(C)[C@H]1CC[C@]2(C)O	inactive and 61.7 µM (active)	29.8 µM (active) and 55 µM (active)	inactive	inactive	inactive	674 nM [inconclusive] (active) and 783 nM [inconclusive] (active)	211 nM (active) and 97.8 nM (active)	inactive	inactive	inactive	inactive	–	–	inactive	5.96 µM (active)	inactive	inactive	–	–	inactive
CCNc1nc(NC(C)C(C)C)nc(SC)n1 (centres undefined)	inactive	inactive	inactive	inactive	inactive	inactive	inactive	inactive	inactive	inactive	inactive	–	–	inactive	inactive	inactive	inactive	inactive	inactive	inactive
Nc1nc(N)nc(Cl)n1	inactive	inactive	inactive	inactive	inactive	inactive	inactive	inactive	inactive	inactive	inactive	–	inactive	inactive	inactive	inactive	inactive	inactive	inactive	inactive
CCCCN(CCCC)C(=S)S	inactive	inactive	inactive	inactive	inactive	inactive	inactive	inactive	inactive	inactive	inactive	inactive	inactive	inactive	inactive	inactive	inactive	–	–	–
CC(Cc1ccc(OCC(=O)O)cc1)NCC(O)c1csc(C(F)(F)F)n1 (centres undefined)	inactive	inactive	77 µM (active)	inactive	inactive	inactive	inactive	inactive	inactive	inactive	–	inactive	–	inactive	inactive	inactive	inactive	inactive	inactive	inactive
